PMC13494018
Values without a mark were called inactive. The rule behind the calls is not given here.

Assays:
[1] = target: control:Baker_PD-L1, Q9NZQ7
Chain of control:Baker_PD-L1, Q9NZQ7 (Q9NZQ7 whole entry): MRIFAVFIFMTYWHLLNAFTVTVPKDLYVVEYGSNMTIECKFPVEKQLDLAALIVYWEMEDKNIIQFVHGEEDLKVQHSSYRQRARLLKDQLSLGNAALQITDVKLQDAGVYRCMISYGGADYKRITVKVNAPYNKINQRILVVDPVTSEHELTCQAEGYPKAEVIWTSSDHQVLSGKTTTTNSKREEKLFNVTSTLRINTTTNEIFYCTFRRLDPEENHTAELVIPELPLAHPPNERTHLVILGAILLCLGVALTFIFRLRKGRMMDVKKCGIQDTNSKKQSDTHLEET

Chain of CD276, Q5ZPR3 (Q5ZPR3 whole entry): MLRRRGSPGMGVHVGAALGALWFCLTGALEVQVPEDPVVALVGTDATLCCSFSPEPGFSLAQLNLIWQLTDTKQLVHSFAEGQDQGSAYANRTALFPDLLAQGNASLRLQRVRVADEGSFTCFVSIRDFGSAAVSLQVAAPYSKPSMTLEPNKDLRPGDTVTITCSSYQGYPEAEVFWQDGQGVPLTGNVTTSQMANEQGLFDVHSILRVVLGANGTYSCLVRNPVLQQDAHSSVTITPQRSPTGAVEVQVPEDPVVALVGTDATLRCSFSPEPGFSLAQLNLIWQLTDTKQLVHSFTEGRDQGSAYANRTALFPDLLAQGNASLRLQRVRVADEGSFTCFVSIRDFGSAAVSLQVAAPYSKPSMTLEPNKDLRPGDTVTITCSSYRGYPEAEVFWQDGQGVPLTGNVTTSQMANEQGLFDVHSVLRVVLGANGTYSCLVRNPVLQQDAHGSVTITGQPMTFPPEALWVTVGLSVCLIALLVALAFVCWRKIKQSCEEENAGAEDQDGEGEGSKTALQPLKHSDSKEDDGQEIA

B1: design_391_ca6baf5d-2451-47ba-bffc-fc886679966a_1360_dldesign_0_cycle1_af2pred (protein)
chain: DYTERAKAALKSAIENMAKAAIEAAKEDAEKGKEKLKQLKELSEQMIAIAASLDPALAKEIKAYAEEQIKKVEEAIKKAK
- binding in a display sort (CD276, Q5ZPR3): not found

B2: design_391_ca6baf5d-2451-47ba-bffc-fc886679966a_707_dldesign_0_cycle1_af2pred (protein)
chain: AEEEERERRAEEVRRWAEERAAQARALAAQDPQAGLALALEAMEELRELRERDPAVAEAAREGEQLMAEIAAQAAKAATA
- binding in a display sort (CD276, Q5ZPR3): not found

B3: Pdl1_binder_AF2_52 (protein)
chain: IKEKIEELEKKAEEEVEEAKKLDKEEANKKLNKLSTEIYIEAIQVNDEEFRKKAVEILTKIAKESKELGLEEAEKAASSFAEELKEKL
- binding in a display sort [1]: not found

B4: Pdl1_binder_AF2_95 (protein)
chain: LEEERREFEEVLERLLEVAEEDPEVRERAEEMVRRAREVAEREGVAAGAAEAAVGALRIASEASEEVRKRYLELASELQAIGQRVVRA
- binding in a display sort [1]: not found

B5: design_391_ca6baf5d-2451-47ba-bffc-fc886679966a_926_dldesign_0_cycle1_af2pred (protein)
chain: AEAAAQKALATAMAKALKKRGEELLKEAKTASAEEAKKLLDNFVKLGEVLAAGAPPEVGAEVKAATEKYSAEMQAVIDAKAA
- binding in a display sort (CD276, Q5ZPR3): not found

B6: design_391_ca6baf5d-2451-47ba-bffc-fc886679966a_1141_dldesign_0_cycle1_af2pred (protein)
chain: APAAATARAVGKRAQAAAKKLAKAGTKEVAKEAKKLAEKAKELEKEAIANAADTAVSGAKILEILKLLDEANKLLKKY
- binding in a display sort (CD276, Q5ZPR3): not found

B7: design_391_ca6baf5d-2451-47ba-bffc-fc886679966a_1281_dldesign_0_cycle1_af2pred (protein)
chain: AAQEVQERAREVAARAEALAAAAAADPAAARLARSAAHFARLAAELAPTDLPLAQQALEVAESLLAEAEALLAARRA
- binding in a display sort (CD276, Q5ZPR3): not found

B8: Pdl1_binder_AF2_65 (protein)
chain: ETVRVDATTKETALALMEMGEKAGLKVVIGLTSKEDAEEVAEIAKKKGKFEVFHI
- binding in a display sort [1]: not found

B9: design_391_ca6baf5d-2451-47ba-bffc-fc886679966a_175_dldesign_0_cycle1_af2pred (protein)
chain: DEKLKKAEELAKQAAKATLTPTGKAEFDKLANEAMKLVSQLFKEDPAKGQKAAKALSEAIDQAKANAALAAAAA
- binding in a display sort (CD276, Q5ZPR3): not found

B10: Pdl1_binder_AF2_72 (protein)
chain: DEMDKLKVEAMKYGSKAIKIASEKDEELAERAAEALSLAMTDPEKGAKELRKIAEELEEKGLPEAAEYLRKAADYFERYAKLLKE
- binding in a display sort [1]: not found

B11: design_391_ca6baf5d-2451-47ba-bffc-fc886679966a_1193_dldesign_0_cycle1_af2pred (protein)
chain: AAARQAALLAQAEALRAQAVALADGTAEEQQALLQQIVDLAQAHPDMSPETWAALNAALAAASSAYIRAARA
- binding in a display sort (CD276, Q5ZPR3): not found

B12: design_391_ca6baf5d-2451-47ba-bffc-fc886679966a_968_dldesign_0_cycle1_af2pred (protein)
chain: AAAQQQLRDQARKLLEQAAKRAKEAGNEEAAKEAKEAAKLLKEGGSLGEAAVEASRAHAAAVRFGDEETAALAQAALKLLSQAA
- binding in a display sort (CD276, Q5ZPR3): not found

B13: design_391_ca6baf5d-2451-47ba-bffc-fc886679966a_1527_dldesign_0_cycle1_af2pred (protein)
chain: AEERAEEVRRRAEELRARALALIAEDPGAGMAYAVEAARELSEYGRAHPEVAEAAGEAANDVLSAASRAAMAVYAA
- binding in a display sort (CD276, Q5ZPR3): not found

B14: design_391_ca6baf5d-2451-47ba-bffc-fc886679966a_1195_dldesign_0_cycle1_af2pred (protein)
chain: SLYDEALKYAMQAANLGYEADPELAKKLRQAAIALAQGKIDEAIALLKEAKELAKKYPEKEPEIKELIDKAIELANKIK
- binding in a display sort (CD276, Q5ZPR3): not found

B15: design_391_ca6baf5d-2451-47ba-bffc-fc886679966a_1034_dldesign_0_cycle1_af2pred (protein)
chain: ADAAAQALSQAFELAAQALTKTGSDEANAALQAVTRAMADPAKLPEAIAAAKKAAAAYPEVKALMDQAIKELEKAAELAKAA
- binding in a display sort (CD276, Q5ZPR3): not found

B16: Pdl1_binder_AF2_79 (protein)
chain: KREEALRKAAEAAVKAMEMAKKASDEAKVEIMEHFSRAMRAIKEGDFEEAIRHLRKAAEVAEEKVGKEVGEFIREAAREVERIA
- binding in a display sort [1]: not found

B17: Pdl1_binder_AF2_93 (protein)
chain: REEKIEKVREAAEEAKKAGAIEDYEIEGDEVKFYRKDWKPESLLIVMKAAQVAALEGFKPTIVKS
- binding in a display sort [1]: not found

B18: design_391_ca6baf5d-2451-47ba-bffc-fc886679966a_866_dldesign_0_cycle1_af2pred (protein)
chain: SMEEEKKKEAEKKAQSYLKSVEVWATATISAIAQGVVGAQMLANLKKKSEEAIKKLKELGTEEGKKAAEKVKAYLAKAEAAA
- binding in a display sort (CD276, Q5ZPR3): not found

B19: Pdl1_binder_AF2_85 (protein)
chain: EARELVKEAVEKFEKAAEEALKDFEKAEKLAKEALEKLYEAAKLDPSLRPVYQEAALHLVKALAHDDDPEKASEELKKAAEVAKKELE
- binding in a display sort [1]: not found

B20: Pdl1_binder_AF2_86 (protein)
chain: MRLTIGIAETEEEAEELARRFREEGVEDFVVVTDLEEAVAIAREAGVPTTILAPKGFDTKALLKAAMELNEAGIPTSVQHIP
- binding in a display sort [1]: not found

B21: Pdl1_binder_AF2_91 (protein)
chain: DEKFKKIKKMAKVFSESTGKEIEVEKKGDEFIITAKDADEATYQAAKLLKARAEDLGVKARFKEA
- binding in a display sort [1]: not found

B22: Pdl1_binder_AF2_76 (protein)
chain: MYEVVIEGEKSVAEFIKLIAEQLGAEAEVEGDKAVIRTERREDAERLAEAAKRFGAEAEVRE
- binding in a display sort [1]: binds (active)

B23: Pdl1_binder_AF2_66 (protein)
chain: REQIYEQFLELAKAEAREFPGVVDVSREGDTLIVTTKTEEAAKEFEKRLQPIADSVGVKLETKVA
- binding in a display sort [1]: not found

B24: Pdl1_binder_AF2_92 (protein)
chain: PKVVVEADTEEEAEKMAKKFREMGAEAEIEGKTVVATSDSEELIKLIAVIARDRGLKAEVIP
- binding in a display sort [1]: not found

B25: Pdl1_binder_AF2_87 (protein)
chain: ERREELEAIAKATESLAELLELGEKDPEVRKAALRAAQIVAERLAERAEELGAEEAAELLRKAAEDPENALRYVREAAEKLRAEAEAL
- binding in a display sort [1]: not found

B26: Pdl1_binder_AF2_64 (protein)
chain: EEEEKKEKANLLRVEAAQKLSLVAEALPEVREKALEAIRKIFDKETIEEGVELAREIAERVAAEGTEEQARLAREAVEKAEEALKLEK
- binding in a display sort [1]: not found

B27: design_391_ca6baf5d-2451-47ba-bffc-fc886679966a_1257_dldesign_0_cycle1_af2pred (protein)
chain: SAAAAAAARAAKAAADAEQLKALGDAAIAQLAADPSMAPQARAVAAMARAAAEGYAADPATAAAAEAARATAERVAAAAAAAA
- binding in a display sort (CD276, Q5ZPR3): not found

B28: Pdl1_binder_AF2_61 (protein)
chain: MYVVVAKGTEQQAKLFALIARDRGHEAEVEGDTAVVKTDDLEEAEKLAELARELGMEAEVIE
- binding in a display sort [1]: not found

B29: design_391_ca6baf5d-2451-47ba-bffc-fc886679966a_888_dldesign_0_cycle1_af2pred (protein)
chain: AAAAAAAAAAAAAAAAALARAEELAAAASPEVRALIEAHGIAGRIMFMYTLGARAAAADPARGAELLADARALLAAAQAASRAA
- binding in a display sort (CD276, Q5ZPR3): not found

B30: design_391_ca6baf5d-2451-47ba-bffc-fc886679966a_294_dldesign_0_cycle1_af2pred (protein)
chain: AAEEAAEKAVEEAEKALEKAKAHLAKYPDSLAAKAAVALAKTMLAAAKEVAEEGNLEELERTLESVRKATEEMDKLLAADEAAAA
- binding in a display sort (CD276, Q5ZPR3): not found

B31: design_391_ca6baf5d-2451-47ba-bffc-fc886679966a_164_dldesign_0_cycle1_af2pred (protein)
chain: AGKVGELAAETLKVAAEARRVAAELPEIREEVTARTSRLVAEAFRAALSGTDEDTAKRALEELKRLLEEARELLEEA
- binding in a display sort (CD276, Q5ZPR3): not found

B32: design_391_ca6baf5d-2451-47ba-bffc-fc886679966a_219_dldesign_0_cycle1_af2pred (protein)
chain: AEAERRREEVIREAREAAERLREAGREASPELRALAEATAQTVLLLVEGGEANSPELGLRVAERALELARRTLEEVRAG
- binding in a display sort (CD276, Q5ZPR3): not found

B33: design_391_ca6baf5d-2451-47ba-bffc-fc886679966a_1483_dldesign_0_cycle1_af2pred (protein)
chain: SEAAAKEKKAIEAIKKAAADAEAMLQSLIAAGMPAANARAVVTTMTTAARTAAKEAGTEAAKKAAKEAIAKIEAAGKAAEAQLAAQAA
- binding in a display sort (CD276, Q5ZPR3): not found

B34: design_391_ca6baf5d-2451-47ba-bffc-fc886679966a_206_dldesign_0_cycle1_af2pred (protein)
chain: DWQAVALQAAEAAAQAAKEDPENAALFNEAAHLLLLAVARPETALELTEKALKLAEKAAKTGSELAKKAYELTKEALELLKAA
- binding in a display sort (CD276, Q5ZPR3): not found

B35: design_391_ca6baf5d-2451-47ba-bffc-fc886679966a_1188_dldesign_0_cycle1_af2pred (protein)
chain: AAAEEIAARNGEALARQAAAASPEDAAAIAENALQMARASPLFAPAARKAVEAAAETIAKEDPERGEALLREGLAAVEAIEA
- binding in a display sort (CD276, Q5ZPR3): not found

B36: Pdl1_binder_AF2_73 (protein)
chain: DEARDEAITELMLVASRALKAGPALAEAVELLLEAIHLAVEGRLEEAAELAERAAELAREAGDEEVAEEAERAAELARRAAEEEE
- binding in a display sort [1]: not found

B37: design_391_ca6baf5d-2451-47ba-bffc-fc886679966a_1313_dldesign_0_cycle1_af2pred (protein)
chain: MEEARRRAEELLRRVRELAARAAKAAAAGDVAEAQRLLAEALEALAELSRLGREVGPEGRELVREGNRAVAAAARAALAAARAA
- binding in a display sort (CD276, Q5ZPR3): not found

B38: design_391_ca6baf5d-2451-47ba-bffc-fc886679966a_158_dldesign_0_cycle1_af2pred (protein)
chain: AEEKRKKAQELYEKAIAEAKELAKKGDIGALLKVTMDAAKEILELDPSLEPLAEALRKQGTALAQEAIAAAIAAAA
- binding in a display sort (CD276, Q5ZPR3): not found
